Laboratory results published in PubChem BioAssay AID1159580 (chemical genetic matrix, 2015).
The whole screen tested about 5,500 compounds, of which about 2,000 (36%) were called active. About 18% were inconclusive and are not listed. Rule as the data show it: active = normalized growth mostly below about 0.91 (no sharp cut-off); inconclusive = no clear call, values can overlap the other calls; inactive = mostly above about 0.92. Some of the results follow.

Assay: chemical genetic growth profiling, strain panel (AID 1159580);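 also: tested at 20 µM; growth read once vehicle control cultures reached saturation at 30 °C; 1 = growth at the plate median or of vehicle wells; lower values mean less growth of the strain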
Details: S. cerevisiae deletion strains, growth OD

Measured: normalized growth

CC1(C)CCC[C@@]2(C)C1[C@@H](O)C[C@]1(C)C2CC[C@@H]2[C@@]3(C)CC[C@H](C(C)(C)O)[C@@H]3CC[C@@]21C (some centres not stated)
inactive: locus YAL013W, strain DEP1, active compounds read low 0.998 | locus YBR021W, strain FUR4, active compounds read low 1.07 | locus YBR229C, strain ROT2, active compounds read low 1 | locus YCL029C, strain bik1, active compounds read low 0.971 | locus YDL035C, strain GPR1, active compounds read low 1.01 | locus YDL074C, strain BRE1, active compounds read low 1.02 | locus YDL101C, strain DUN1, active compounds read low 1 | locus YDL185W, strain tfp1, active compounds read low 0.943 | locus YDL192W, strain arf1, active compounds read low 0.993 | locus YDR101C, strain arx1, active compounds read low 1.01 | locus YDR150W, strain NUM1, active compounds read low 0.992 | locus YDR162C, strain NBP2, active compounds read low 1.04 | locus YDR318W, strain mcm21, active compounds read low 1 | locus YDR388W, active compounds read low 0.986 | locus YDR502C, strain sam2, active compounds read low 0.989 | locus YEL061C, strain CIN8, active compounds read low 1 | locus YER110C, active compounds read low 0.977 | locus YER155C, strain BEM2, active compounds read low 1.01 | locus YER167W, strain BCK2, active compounds read low 0.997 | locus YGL078C, strain dbp3, active compounds read low 1 | locus YGL086W, strain mad1, active compounds read low 1.05 | locus YGL248W, strain PDE1, active compounds read low 1 | locus YGR135W, strain pre9, active compounds read low 0.993 | locus YGR252W, strain gcn5, active compounds read low 1.06 | locus YHR030C, strain SLT2, active compounds read low 0.992 | locus YHR079C, strain IRE1 (second series), active compounds read low 1.01 | locus YHR094C, strain hxt1, active compounds read low 0.981 | locus YHR129C, strain ARP1, active compounds read low 0.997 | locus YHR200W, strain rpn10, active compounds read low 0.984 | locus YIL066C, strain RNR3, active compounds read low 1.03 | locus YIL073C, strain SPO22, active compounds read low 0.941 | locus YIL125W, strain kgd1, active compounds read low 0.972 | locus YIR030C, strain dcg1, active compounds read low 0.996 | locus YJL095W, strain BCK1, active compounds read low 1.02 | locus YJL134W, strain LCB3, active compounds read low 0.991 | locus YJL168C, strain set2, active compounds read low 1.01 | locus YJL187C, strain SWE1 (second series), active compounds read low 1 | locus YJR043C, strain POL32, active compounds read low 1.03 | locus YKL009W, strain mrt4, active compounds read low 1.05 | locus YKL068W, active compounds read low 0.98 | locus YKL085W, strain MDH1 (second series), active compounds read low 1.04 | locus YKL085W, strain MDH1, active compounds read low 1.04 | locus YKL190W, strain CNB1, active compounds read low 0.997 | locus YKR001C, strain vps1, active compounds read low 1.03 | locus YLR039C, strain RIC1, active compounds read low 1.05 | locus YLR058C, strain SHM2, active compounds read low 0.996 | locus YLR102C, strain apc9, active compounds read low 0.995 | locus YLR262C, strain YPT6, active compounds read low 1.04 | locus YLR268W, strain sec22, active compounds read low 0.986 | locus YLR330W, strain CHS5, active compounds read low 0.983 | locus YLR342W, strain FKS1 (second series), active compounds read low 1.01 | locus YLR371W, strain rom2, active compounds read low 0.984 | locus YLR418C, strain cdc73, active compounds read low 1.06 | locus YML016C, strain PPZ1, active compounds read low 0.995 | locus YML032C, strain rad52, active compounds read low 0.983 | locus YML124C, strain tub3, active compounds read low 1.01 | locus YMR078C, strain ctf18, active compounds read low 1.01 | locus YMR223W, strain ubp8, active compounds read low 0.998 | locus YMR263W, strain SAP30, active compounds read low 1 | locus YMR307W, strain GAS1, active compounds read low 1.12 | locus YNL067W, strain RPL9B, active compounds read low 1.02 | locus YNL153C, strain GIM3, active compounds read low 1.02 | locus YNL233W, strain BNI4, active compounds read low 1.03 | locus YNL250W, strain rad50, active compounds read low 0.982 | locus YNL271C, strain bni1, active compounds read low 0.997 | locus YNL298W, strain CLA4, active compounds read low 0.975 | locus YNL307C, strain MCK1, active compounds read low 0.996 | locus YNL322C, strain KRE1, active compounds read low 1 | locus YNR052C, strain pop2, active compounds read low 0.994 | locus YOL012C, strain htz1 1.13 | locus YOL147C, strain pex11, active compounds read low 0.993 | locus YOR061W, strain CKA2, active compounds read low 0.999 | locus YOR069W, strain VPS5, active compounds read low 0.993 | locus YOR136W, strain idh2, active compounds read low 0.988 | locus YOR144C, strain elg1, active compounds read low 0.997 | locus YOR184W, strain ser1, active compounds read low 1.01 | locus YOR316C, strain cot1, active compounds read low 0.985 | locus YPR119W, strain clb2, active compounds read low 1 | locus YPR141C, strain kar3, active compounds read low 0.982 | locus YPR163C, strain tif3, active compounds read low 0.99 | locus YPR167C, strain met16, active compounds read low 0.989 | strain wtn01, active compounds read low 0.986
